Experimental data reported in PubChem BioAssay (NCATS).
Records with an inconclusive call do not appear. Active and inactive are the calls of the source. Calls follow the shape of the dose curve; as a rule, active = well fitted curve in the direction sought with a large enough effect; inconclusive = small, poorly fitted or top-dose-only effect, or another doubt; inactive = no such curve, though single readings can be large; an effect the other way counts as inactive or inconclusive.

Columns and labels:
[1] = KB-8-5-11 Cancer Cell Toxicity qHTS against the NCATS CANVASS Library (AID 1347364); conditions: KB-8-5-11 MDR cells viability, CellTiter-Glo, 72 h; series mostly up to 46.1 µM; also: nearly all actives have a fitted effect of over 75% in size
Method in brief: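 CellTiter-Glo luminescence after 72 h exposure; 500 KB-8-5-11 cells/well, DMEM/10% FBS, 37C, 5% CO2; compounds in 11-pt qHTS. Follow-up confirmation included medium with 1uM tariquidar.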

[2] = SDT Cancer Cell Toxicity qHTS against the NCATS CANVASS Library (AID 1347365); conditions: SDT dog glioma viability, ATP luminescence, 72 h; series mostly up to 46.1 µM;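 also: SDT canine glioma cells 500 per well in 1536 well plates; nearly all actives have a fitted effect of over 60% in size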
Excerpt: (§1) Natural products and their derivatives continue to be wellsprings of nascent therapeutic potential. However, many laboratories have limited resources for biological evaluation, leaving their previously isolated or synthesized compounds largely or completely untested. To address this issue, the Canvass library of natural products was assembled (https://tripod.nih.gov/canvass), in collaboration with academic and industry researchers, for quantitative high-throughput screening (qHTS) across a diverse set of cell-based and biochemical assays. The pure (>85% purity by liquid chromatography/mass spectrometry [LC/MS]) Canvass library of 346 natural products were submitted by 45 academic laboratories and companies around the world. We collected pure natural products to circumvent deconvolution and structure elucidation due to time and resource limitations. The library was formatted into 1536-well plates and evaluated in 50 qHTS (in an 11-pnt concentration series) bioassays with broad scope of disease-relevant mechanisms. The resulting data set from 50 different assays was then systematically analyzed to identify overall trends and specific natural products with interesting biological activities. Reported herein are the results of each individual qHTS and their corresponding assay protocol. This assay uses ATP (luminescence) content to measure the cytotoxiciy of compounds on SDT dog glioma cancer cell line. National Center for Advancing Translational Sciences (NCATS), Rockville, MD National Institute of Health (NIH), Bethesda, Maryland
(§2) Cancer Cell Toxicity qHTS protocol: for cell lines G06, J3T, and SDT. 1. In a 1536 well, tissue culture treated white solid bottom plates (Corning 7494), 5 uL of SDT cell solution (final concentration of 500 cells / well) was dispensed using the Multidrop Combi dispenser (Thermo Fisher Scientific) into columns 2, 3, 5-48. 2. […] Luminescence signal was acquired via the ViewLux plate reader (PerkinElmer) using a clear emission filter, 2 sec exposure, and 1x binning settings.

[3] = KB-3-1 Cancer Cell Toxicity qHTS against the NCATS CANVASS Library (AID 1347366); conditions: KB-3-1 viability, CellTiter-Glo luminescence, 72 h; series mostly up to 46.1 µM; also: nearly all actives have a fitted effect of over 75% in size
Method in brief: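 Seed KB-3-1 cells at 500/well in DMEM with 10% FBS, add compounds, incubate 72 hr at 37C and 5% CO2, then add CellTiter-Glo and read luminescence after 10 minutes.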

[4] = qHTS for ATAD5 Agonist screened against the NCATS CANVASS Library (AID 1347367); conditions: HEK293T ATAD5-luciferase reporter, luminescence, 16 h; series mostly up to 46.1 µM;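 also: luciferase reporter driven by ATAD5 which rises upon DNA damage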
Method in brief: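 Step one plated reporter cells and let them acclimate 5hr. Step two pinned compounds with MMS as positive and 0.46% DMSO as negative control. After 16hr incubation, fluorescence viability then luminescence were read.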

[5] = G06 Cancer Cell Toxicity qHTS against the NCATS CANVASS Library (AID 1347368); conditions: G06 dog glioma cells, viability ATP luminescence, 72 h; series mostly up to 46.1 µM; also: nearly all actives have a fitted effect of over 60% in size
Excerpt: as §1, with “G06” for “SDT”
as §2, with “of G06” for “of SDT”

[6] = MCF7 Cancer Cell Toxicity qHTS against the NCATS CANVASS Library (AID 1347369); conditions: MCF7 viability, ATP luminescence (CellTiter-Glo), 72 h; at 46 µM (top of the series)
Method in brief: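 Cytotoxicity is measured by ATP content: MCF7 cells at 500 per well receive an 11-point compound series and, after 72 hr at 37C, are lysed with CellTiterGlo for luminescence.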

[7] = qHTS for ATAD5 Antagonist screened against the NCATS CANVASS Library (AID 1347370); conditions: HEK293T-ATAD5-luc, 5-FUrd stimulated, luminescence, 16 h; series mostly up to 46.1 µM;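 also: HEK293T cells carrying an ATAD5 luciferase reporter co-treated with 10 µM 5-fluorouridine; nearly all actives have a fitted effect of over 65% in size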
Method in brief: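 HEK293T-ATAD5 luc reporter, 2000 cells/well; 5hr attach; cpd + 10 uM 5-FUrd; 16hr 37C, 5% CO2. Readouts: CellTiter-Fluor fluorescence (1hr), then Amplite luciferase luminescence (30min RT).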

[8] = J3T Cancer Cell Toxicity qHTS against the NCATS CANVASS Library (AID 1347371); conditions: J3T dog glioma viability, ATP luminescence, 72 h; series mostly up to 46.1 µM
Method in brief: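 Dog glioma J3T, 500 cells/well; cpd 11-pt qHTS; 72 hr, 37C/5% CO2; CellTiterGlo ATP luminescence readout.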

[9] = system: NAD(P)H diaphorase (Clostridium kluyveri); test: Diaphorse counterscreen qHTS: Assay Interference Panel against the NCATS CANVASS Library (AID 1347362); conditions: Diaphorase enzyme, resazurin to resorufin fluorescence; series mostly up to 57.5 µM
Method in brief: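 Counterscreen for coupling-enzyme interference: resorufin fluorescence from resazurin/NADH turnover, read after 5 min at room temperature. Compounds were tested over an 11-point series after 15 min dark preincubation with diaphorase in PBS-Tween.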

[10] = biological target: Luciferin 4-monooxygenase (Photinus pyralis) (UniProt P08659); test: Firefly luciferase counterscreen qHTS: Assay Interference Panel against the NCATS CANVASS Library (AID 1347363); conditions: purified firefly luciferase, luminescence inhibition, 5 min; series mostly up to 57.5 µM
Chain of Luciferin 4-monooxygenase (Photinus pyralis) (P08659 whole entry, looked up): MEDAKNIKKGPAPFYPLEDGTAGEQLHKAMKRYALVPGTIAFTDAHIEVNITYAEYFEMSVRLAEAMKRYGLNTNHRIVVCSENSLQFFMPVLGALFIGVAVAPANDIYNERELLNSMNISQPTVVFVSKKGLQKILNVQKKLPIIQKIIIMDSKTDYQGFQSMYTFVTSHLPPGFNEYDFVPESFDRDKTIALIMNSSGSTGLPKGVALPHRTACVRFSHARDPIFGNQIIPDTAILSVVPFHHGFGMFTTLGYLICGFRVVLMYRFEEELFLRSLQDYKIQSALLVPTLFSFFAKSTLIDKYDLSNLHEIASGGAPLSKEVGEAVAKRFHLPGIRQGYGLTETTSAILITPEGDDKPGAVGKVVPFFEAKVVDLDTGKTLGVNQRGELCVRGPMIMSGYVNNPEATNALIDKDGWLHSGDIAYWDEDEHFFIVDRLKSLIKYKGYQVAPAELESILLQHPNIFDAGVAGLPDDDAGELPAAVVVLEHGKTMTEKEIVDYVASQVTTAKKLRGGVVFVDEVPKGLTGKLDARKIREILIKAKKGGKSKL
Method in brief: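 Luminescence inhibition readout: compounds (11-point qHTS) sat 15 min at room temperature with substrate mix (0.013 mM luciferin and ATP), then firefly luciferase was added and signal read 5 min later.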

Measured: outcome

O=c1cc(-c2ccccc2)oc2cc(O)c(O)c(O)c12
inactive: [1] | [2] | [3] | [4] | [5] | [6] | [7] | [8]

COC(=O)[C@@H]1[C@H]2C[C@H]3c4[nH]c5ccccc5c4CCN3C[C@@H]2CC[C@@H]1O
inactive: [9] | [10] | [1] | [2] | [3] | [4] | [5] | [6] | [7] | [8]

O=C(O)C(O)Cc1ccc(O)c(O)c1 (stereo unspecified)
inactive: [10] | [1] | [2] | [3] | [4] | [5] | [7] | [8]
